Source: PubChem BioAssay AID588358 (NMMLSC, 2011)
About 1,500 (0.48%) of roughly 310,000 compounds were called active.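 The calls were made as follows: active = binding more than 3 SD below its plate's average and above zero; inconclusive = below that plate limit but binding exactly zero; inactive = the rest.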 Shown is part of a subset that was picked to be rich in actives.

target: Desmoglein-3 (Homo sapiens) (UniProt P32926); assay: blockers of anti-DSG3 scFv binding – biochemical, bead-based, flow cytometry, scFv-GFP, primary screen (AID 588358); conditions: DSG3-coupled beads, at 10 µM, active compounds read low;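 also: hits lower antibody fragment binding to DSG3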
Sequence (P32926 whole entry, looked up, the tested form may be a part): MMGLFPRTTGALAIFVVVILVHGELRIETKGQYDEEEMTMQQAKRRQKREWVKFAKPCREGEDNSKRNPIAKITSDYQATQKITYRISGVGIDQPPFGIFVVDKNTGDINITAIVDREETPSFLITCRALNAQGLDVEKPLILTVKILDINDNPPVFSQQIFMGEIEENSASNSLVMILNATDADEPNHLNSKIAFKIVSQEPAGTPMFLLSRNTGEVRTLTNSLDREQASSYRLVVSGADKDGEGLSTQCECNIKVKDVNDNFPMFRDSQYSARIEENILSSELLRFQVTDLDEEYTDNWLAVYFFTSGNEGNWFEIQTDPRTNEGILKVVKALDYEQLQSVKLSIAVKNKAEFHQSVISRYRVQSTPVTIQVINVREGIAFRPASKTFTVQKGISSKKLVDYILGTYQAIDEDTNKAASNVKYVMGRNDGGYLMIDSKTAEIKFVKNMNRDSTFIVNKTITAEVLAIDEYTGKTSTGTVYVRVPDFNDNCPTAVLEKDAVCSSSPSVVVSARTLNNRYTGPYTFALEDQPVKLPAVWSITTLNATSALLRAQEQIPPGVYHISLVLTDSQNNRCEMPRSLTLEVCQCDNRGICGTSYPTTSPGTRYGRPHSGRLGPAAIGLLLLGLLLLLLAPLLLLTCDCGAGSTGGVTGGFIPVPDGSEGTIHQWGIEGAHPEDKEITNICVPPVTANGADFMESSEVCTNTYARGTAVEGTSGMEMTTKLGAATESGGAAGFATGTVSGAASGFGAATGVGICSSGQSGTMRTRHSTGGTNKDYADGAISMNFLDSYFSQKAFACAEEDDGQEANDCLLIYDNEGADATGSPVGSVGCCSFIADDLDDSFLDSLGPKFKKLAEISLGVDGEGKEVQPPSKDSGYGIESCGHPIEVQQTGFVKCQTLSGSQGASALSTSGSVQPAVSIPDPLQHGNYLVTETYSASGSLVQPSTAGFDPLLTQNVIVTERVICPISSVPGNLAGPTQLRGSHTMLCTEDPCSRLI

| Structure (SMILES) | binding (percent of control) |
| --- | --- |
| c1ccc(CCNC2CCCCCC2)cc1 | 68.9% (active) |
| OC(CNC1CCCCC1)c1ccccc1 (stereo not given) | 107% (inactive) |
| Cc1ncoc1C(=O)NCC1=C(c2cccc3ccccc23)C[C@@H]2CC[C@H]1N2Cc1ccco1 | 108% (inactive) |
| c1cc2c(cc1CCNC1CCCCCC1)OCO2 | 97.2% (inactive) |
| CN1CCC[C@@H]1CCO[C@](C)(c1ccccc1)c1ccc(Cl)cc1 | 102% (inactive) |
